# Tau fluor counter: counter-screen for tau fibril formation inhibitors; tau K18 P301L Alexa594 fluorescence, heparin fibrillization; Potency, µM (titrated, usually from 57.7 µM), inactives show at the top dose activity change, negative = decrease; 280,000 tested, 0.93% active; further: nearly all actives have a fitted effect of over 55% in size
#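 Human tau K18 P301L (15 uM unlabeled, 0.24 uM Alexa 594-labeled) in 100 mM sodium acetate pH 7 with 20 uM heparin, 6 hr at 37 C. ThT 30 uM added, 1 hr ambient; Alexa 594 FP and total fluorescence read at 555/632 nm.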
# NPSR antagonist: neuropeptide S receptor (human) antagonism, cAMP | Potency, µM (titrated, usually from 38.3 µM), for inactives: top-dose activity change, negative = inhibition, most hits filed as inhibitors | CHO-NPSR cells, cAMP TR-FRET, antagonist mode | 220,000 tested, 1% active | AID 1461 | Q6W5P4; further: nearly all actives have a fitted effect of over 50% in size
# ALDH1A1 inh: ALDH1A1 (human) enzyme inhibition. Purified ALDH1A1, NADH fluorescence, propionaldehyde substrate. P00352. Potency, µM (highest dose often 75.3 µM), inactives show top-dose activity, negative = inhibition, hits mostly inhibitors. 220,000 tested, 7.3% active; active means well fitted inhibition curve with a large enough effect, not every such curve was filed as active; inconclusive means small, poorly fitted or top-dose-only effect, or another doubt; inactive means no such curve, though single readings can be large or run the other way;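 further: plate controls were no enzyme wells and a reference inhibitor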
# Target sequence (P00352 whole entry, looked up): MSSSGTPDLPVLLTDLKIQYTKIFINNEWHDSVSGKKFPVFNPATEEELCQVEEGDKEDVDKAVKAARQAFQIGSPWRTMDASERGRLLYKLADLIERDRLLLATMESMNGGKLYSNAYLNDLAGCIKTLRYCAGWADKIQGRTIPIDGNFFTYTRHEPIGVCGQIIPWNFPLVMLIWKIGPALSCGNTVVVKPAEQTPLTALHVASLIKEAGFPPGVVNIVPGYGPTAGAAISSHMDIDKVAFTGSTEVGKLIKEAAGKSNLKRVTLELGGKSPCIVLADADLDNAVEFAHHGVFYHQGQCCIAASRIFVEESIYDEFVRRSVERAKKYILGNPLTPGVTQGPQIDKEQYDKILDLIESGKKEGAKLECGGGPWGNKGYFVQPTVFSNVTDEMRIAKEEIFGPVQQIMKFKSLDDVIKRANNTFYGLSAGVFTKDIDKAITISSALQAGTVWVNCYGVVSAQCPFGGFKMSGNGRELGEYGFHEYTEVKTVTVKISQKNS
# Tau fibril FP: blocks human tau fibril formation measured by polarization | K18 P301L tau heparin fibrillization, Alexa594 FP, 6 h | Potency, µM (doses to about 57.7 µM), without a hit: at the top dose activity, negative = inhibition, hits mostly inhibitors | P10636 | 280,000 tested, 0.39% active; further: nearly all actives have a fitted effect of over 55% in size
#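 Compound effects on tau fibrillization are measured by Alexa 594 fluorescence polarization (ex 555, em 632 nm). K18 P301L tau is used at 15 uM with 0.24 uM labeled tracer, and 20 uM heparin induces aggregation over 6 hr at 37 C.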
# Tau fibril ThT: blocks human tau fibril formation measured by thioflavin T; 270,000 tested, 2.1% active; P10636; recombinant tau K18 P301L (four-repeat tau fragment), heparin-induced fibrillization, ThT fluorescence; AID 1460; Potency, µM (top dose mostly 57.4 µM), inactives show top-dose activity, negative = inhibition, actives largely listed as inhibitors; further: nearly all actives have a fitted effect of over 55% in size
#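 Recombinant human tau K18 fragment […] carrying P301L, 15 uM unlabeled plus 0.24 uM Alexa 594-labeled, was fibrillized with 20 uM heparin in 100 mM sodium acetate pH 7 for 6 hr at 37 C; 30 uM ThT fluorescence read after 1 hr.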
# HPGD block: HPGD (human) dehydrogenase inhibition. P15428. purified HPGD, NADH fluorescence kinetic, PGE2 substrate. Potency, µM, without a hit: top-dose activity change, negative = inhibition, actives largely listed as inhibitors. 150,000 tested, 4.3% active. AID 894; active means well fitted inhibition curve with a large enough effect, not every such curve was filed as active; inconclusive means small, poorly fitted or top-dose-only effect, or another doubt; inactive means no such curve, though single readings can be large or run the other way
#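 NADH formation kinetics: reaction with 30 uM PGE2 and 1 mM NAD+ (final), 20 nM enzyme, Tris-HCl pH 8 with Tween 20, after 15 min compound preincubation at room temperature. Fluorescence change, last versus first of five reads.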
# The depositor's hits bear a star; ? = inconclusive; . = no result shown; [ ] = dose if it differs, or a comment. A selection: hits, their analogues and other compounds. The true share with any hit is near 9.5%. Unless noted, the call rests on the fitted dose curve; in most records, active means well fitted curve in the direction sought with a large enough effect; inconclusive means small, poorly fitted or top-dose-only effect, or another doubt; inactive means no such curve, though single readings can be large; an effect the other way counts as inactive or inconclusive. Unless noted, on the % scale 0 is the no-effect control and ±100 the full control effect; potency means the concentration at half of the fitted maximal effect.
SMILES,Tau fluor counter,NPSR antagonist,ALDH1A1 inh,Tau fibril FP,Tau fibril ThT,HPGD block
CCOc1ccc(S(=O)(=O)N2CCCCC2)c2ccccc12,-18%,-17%[46.1 µM],32µM*,-13%,-14%,-29%
COCCCNC(=S)Nc1ccccc1[N+](=O)[O-],-2%,-1%,22µM*,1%,1%,.
COc1ccc(C(=O)/C=C/c2ccc(OC)c(O)c2)c(F)c1,-2%,-22%[46.1 µM],4%,-4%,1%,32µM*
Cc1cccc(-n2nnnc2SCC(=O)Nc2cccc(S(N)(=O)=O)c2)c1,-18%,-5%,7.9µM*,-4%,-4%,.
CCO[C@H]1OC(C(=O)N2CCCCCCC2)=C[C@@H](C)[C@@H]1CCCO,0%,-26%,-3%,-8%,-5%,.
CCOc1cccc2sc(N3CCN(C(=O)c4ccc5c(c4)CCCC5)CC3)nc12,-3%,.,.,10%,?,.
CCSc1ccc(C(=O)NCC(=O)O)cc1,-7%,-17%,2%,-7%,-3%,.
O=S(=O)(Nc1cccc(F)c1)c1ccc2[nH]c3c(c2c1)CCCCC3,8.9µM*[quencher],.,.,?,?,.
O=c1[nH]c2c(s1)C(c1ccco1)C1C3CCC(C3)C1S2 (stereo unspecified),-19%,-8%[46.1 µM],13µM*,-6%,?,-28%
COCCn1c(C)cc(/C=C2\NC(=S)N(C)C2=O)c1C,-16%,-30%,16µM*,1%,?,20µM*
O=C(NCc1ccc2c(c1)OCO2)c1ccc(N2CCCCCC2)c([N+](=O)[O-])c1,-25%,-24%,10µM*,13%,?,14µM*
COC(=O)C(c1ccc(OC)c(OC)c1)C1c2ccccc2C=C(C)N1C(=O)OC (stereo unspecified),-5%,.,-5%,6%,-8%,-9%
CCC1(c2ccc(Cl)cc2)NC(=S)N(c2ccc(C)cc2)N1 (stereo unspecified),?,-17%,28µM*,-14%,?,?
O=C(c1ccco1)N1CCN(C(=O)C2Cc3ccccc3CN2S(=O)(=O)c2ccc(F)cc2)CC1 (stereo unspecified),-6%,?,?,0%,-7%,-3%
O=[N+]([O-])c1cccc(N2Cc3ccccc3C2)c1,?,-1%,-7%,?,16µM*,.
O=S(=O)(c1cccc(F)c1)N1CCN(C(=S)NCc2ccccc2)CC1,-12%,-18%,14µM*,-5%,8%,.
O=S(=O)(/C(=C/c1ccc(C(F)(F)F)cc1)c1nc2ccccc2[nH]1)c1ccccc1,-12%,6.3µM*,?,?,28µM*,-27%
CC(C)NC(=O)Cn1nnc(-c2ccc(Cl)cc2)n1,?,5%[46.1 µM],10µM*,?,25µM*,.
COC(=O)/C(=C\c1cc(OC)c(OC)c(OC)c1)c1nc2ccccc2[nH]1,-4%,-24%,?,2%,?,.
CCOC(=O)N1CCC(=NNc2ncc(C(F)(F)F)cc2Cl)CC1,1%,4%,?,1%,-14%,.
CCOc1ccc(Br)cc1S(=O)(=O)Nc1ccc(N2CCOCC2)cc1,?,0%[46.1 µM],9%,12%,-14%,1%
COc1cc(C(=O)N/N=C/C2CC=CCC2)cc(OC)c1OC (stereo unspecified),-7%,-31%,11µM*,-3%,-3%,-10%
Cc1cccc(NC(=O)N2CCC(N3CCN(Cc4ccccc4)C(=O)C3=O)CC2)c1C,10%,.,.,5%,9%,.
CCn1c(N)c(C(=O)NCc2ccc3c(c2)OCO3)sc1=S,-28%,-11%[46.1 µM],20µM*,7%,-16%,16µM*
CC1CC[C@@]2(C(=O)O)CCC3(C)C(=CCC4[C@]5(C)CC(O)C(O)[C@](C)(CO)C5C(O)C[C@@]43C)C2C1C (stereo partly specified),-7%,.,0%,3%,-6%,-11%
Cc1ccc2oc(=O)c3cnn(CC(=O)N4CCN(c5ccccc5F)CC4)c3c2c1,-13%,.,.,-2%,?,.

# Screening data as filed in PubChem BioAssay.
